{
  "source": "PubChem BioAssay (Tox21)",
  "note": "Records with an inconclusive call do not appear. Entries that show only a call come without a potency. The source made the active and inactive calls. The call rests on the fitted dose curve; in most records, active means well fitted cell-killing curve with a large enough effect in the repeat runs; inconclusive means weak or mixed curves, or effect the other way; inactive means no such curve, though single readings can be large or run the other way. Potency means the concentration at half of the fitted maximal effect.",
  "data": [
    {"assay": "qHTS assay for identifying genotoxic compounds that show differential cytotoxicity against isogenic chicken DT40 cell lines with known DNA damage response pathways - wild type cell line (AID 743012); further: nearly all actives have a fitted effect of over 60% in size", "conditions": "DT40 wild type chicken cells viability, CellTiter-Glo, 40 h; series mostly up to 68.4 µM", "summary_of_the_method": "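Wild-type DT40 cells (300/well) exposed to compounds for 40 hours at 37 C/5% CO2. Viability read by CellTiter-Glo luminescence after 30 min at room temperature.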", "values": [
      {"smiles": "Nc1cccc2c1CN(C1CCC(=O)NC1=O)C2=O", "note": "(configuration not stated)", "Potency": "inactive"},
      {"smiles": "OC(CCN1CCCC1)(c1ccccc1)C1CCCCC1", "note": "(configuration not stated)", "Potency": "11.4 µM (active)"},
      {"smiles": "COC(=O)CCS", "Potency": "inactive"},
      {"smiles": "CCn1cc(C(=O)O)c(=O)c2cc(F)c(N3CCNCC3)cc21", "Potency": "inactive"},
      {"smiles": "CCOC(=O)[C@H](CCc1ccccc1)N[C@@H](C)C(=O)N(CC(=O)O)C1Cc2ccccc2C1", "Potency": "21.1 µM (active)"},
      {"smiles": "C/C=C(/C(=C/C)c1ccc(O)cc1)c1ccc(O)cc1", "Potency": "inactive"},
      {"smiles": "C[C@@H]1CC(=O)NN=C1c1ccc(NN=C(C#N)C#N)cc1", "Potency": "18.8 µM (active)"}
    ]},
    {"assay": "qHTS assay for identifying genotoxic compounds that show differential cytotoxicity against isogenic chicken DT40 cell lines with known DNA damage response pathways - Rev3 mutant cell line (AID 743014); further: nearly all actives have a fitted effect of over 55% in size", "conditions": "chicken DT40 Rev3-/- viability, CellTiter-Glo, 40 h; series mostly up to 68.4 µM", "values": [
      {"smiles": "O=c1cc(-c2ccccc2)oc2ccc3ccccc3c12", "Potency": "15.4 µM (active)"},
      {"smiles": "C=CC(=O)OCC1CC2CC1C1CCC(COC(=O)C=C)C21", "note": "(configuration not stated)", "Potency": "24.3 µM (active)"},
      {"smiles": "CCCCN1CCCC1C(=O)Nc1c(C)cc(C)cc1C", "note": "(configuration not stated)", "Potency": "23.7 µM (active)"},
      {"smiles": "O=C(OC(=O)c1ccccc1)c1ccccc1", "Potency": "inactive"},
      {"smiles": "O=C1c2ccccc2C(=O)C1(O)O", "Potency": "24.5 µM (active)"},
      {"smiles": "Cc1cc(C)c(N)cc1C", "Potency": "inactive"},
      {"smiles": "CN1C(=O)OC(C)(C)C1=O", "Potency": "inactive"},
      {"smiles": "CC(=O)Nc1ccc(C)cc1C", "Potency": "inactive"},
      {"smiles": "O=C(CCc1ccc(O)cc1)c1c(O)cc(O)cc1O", "Potency": "62.5 µM (active)"},
      {"smiles": "O=C(O)CCCCCCCCCCCBr", "Potency": "inactive"},
      {"smiles": "C1C[C@@H]2[C@H]3CC[C@H](C3)[C@@H]2C1", "Potency": "inactive"},
      {"smiles": "CC1(C)S[C@@H]2[C@H](NC(=O)C(c3ccccc3)S(=O)(=O)O)C(=O)N2[C@H]1C(=O)O", "note": "(some centres not stated)", "Potency": "inactive"},
      {"smiles": "CC1(CN2CCC(n3c(=O)[nH]c4ccccc43)CC2)OCc2ccccc2-n2cccc21", "note": "(configuration not stated)", "Potency": "29.8 µM (active)"},
      {"smiles": "CCC(=O)OC", "Potency": "inactive"},
      {"smiles": "CCOC(=O)c1ccccc1C(=C1C=C(Br)C(=O)C(Br)=C1)c1cc(Br)c(O)c(Br)c1", "Potency": "inactive"}
    ]}
  ]
}
